The first assay concerns the target ZNF721 full-length (Homo sapiens, UniProt Q8TF20-2 1-923). Nature of the assay: HT-SELEX; 20 mM HEPES pH 7, 140 mM KCl, 5 mM NaCl, 1 mM K2HPO4, 2 mM MgSO4, 100 uM EGTA, ZnSO4, 0.1% Tween20; room temperature, 1 h; high values mean tight binding. The settings on record: protein: ivt; tags: eGFP (N-terminal); dsDNA, one strand shown. The method, boiled down: (§1)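 Full-length or DNA-binding-domain forms of a tagged transcription factor were produced in HEK293 lysate or cell-free extract and immobilised on beads. Incubation with a randomized 40-base DNA library ran for 1 h at room temperature in HEPES/KCl low-stringency buffer with Tween20, after which bound DNA was washed, heat-eluted, PCR-amplified over successive cycles and Illumina-sequenced. Binding strength is given as the relative k-mer count in selected reads, higher for tighter binding.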
Sequence of ZNF721 full-length (Q8TF20 other isoform, or with tags, fused parts or gaps): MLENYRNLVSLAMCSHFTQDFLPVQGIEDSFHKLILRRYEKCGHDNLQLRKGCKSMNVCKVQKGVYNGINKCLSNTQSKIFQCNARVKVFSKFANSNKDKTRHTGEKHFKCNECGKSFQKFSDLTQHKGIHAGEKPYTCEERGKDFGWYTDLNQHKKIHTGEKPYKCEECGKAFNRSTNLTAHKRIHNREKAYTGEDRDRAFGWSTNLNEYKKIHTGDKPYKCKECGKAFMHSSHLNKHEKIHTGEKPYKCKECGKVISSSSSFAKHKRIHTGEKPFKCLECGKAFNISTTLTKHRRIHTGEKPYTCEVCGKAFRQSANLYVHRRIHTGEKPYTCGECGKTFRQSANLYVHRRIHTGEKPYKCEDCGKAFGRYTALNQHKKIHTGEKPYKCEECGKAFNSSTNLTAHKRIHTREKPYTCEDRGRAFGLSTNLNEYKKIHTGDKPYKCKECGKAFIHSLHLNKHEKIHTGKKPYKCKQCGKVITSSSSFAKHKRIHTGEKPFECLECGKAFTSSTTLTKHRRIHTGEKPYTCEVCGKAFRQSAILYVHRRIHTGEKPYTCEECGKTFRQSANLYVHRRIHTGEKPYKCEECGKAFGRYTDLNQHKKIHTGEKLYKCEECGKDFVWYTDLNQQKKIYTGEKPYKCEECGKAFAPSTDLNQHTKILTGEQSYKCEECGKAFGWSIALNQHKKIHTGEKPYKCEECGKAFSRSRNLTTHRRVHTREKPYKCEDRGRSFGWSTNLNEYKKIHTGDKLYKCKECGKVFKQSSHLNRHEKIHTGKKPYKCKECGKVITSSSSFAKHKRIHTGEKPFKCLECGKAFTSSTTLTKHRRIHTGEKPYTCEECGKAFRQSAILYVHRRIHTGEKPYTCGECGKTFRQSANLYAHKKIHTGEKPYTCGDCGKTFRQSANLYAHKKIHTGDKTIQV
Sequence of ZNF721 DBD1 (Q8TF20 17-449): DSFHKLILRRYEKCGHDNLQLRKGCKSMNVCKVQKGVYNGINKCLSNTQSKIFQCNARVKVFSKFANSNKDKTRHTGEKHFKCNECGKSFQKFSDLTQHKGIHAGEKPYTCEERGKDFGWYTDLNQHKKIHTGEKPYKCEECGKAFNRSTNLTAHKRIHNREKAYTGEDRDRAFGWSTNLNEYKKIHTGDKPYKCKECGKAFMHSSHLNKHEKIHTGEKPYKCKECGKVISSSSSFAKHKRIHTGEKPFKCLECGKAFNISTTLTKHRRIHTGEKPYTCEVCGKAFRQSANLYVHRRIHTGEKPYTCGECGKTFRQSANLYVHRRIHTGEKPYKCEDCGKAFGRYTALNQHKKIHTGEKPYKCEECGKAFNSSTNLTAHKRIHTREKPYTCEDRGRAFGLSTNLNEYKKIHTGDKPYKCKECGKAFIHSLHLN
In turn, CCCACCCGAC gave a binding signal of 0.114 relative 10-mer count.
As for AAAGCAGCCC, the binding signal is 0.134 relative 10-mer count.
CCACCCCACA showed a binding signal of 0.163 relative 10-mer count.
CCCCACCCCG yielded a binding signal of 0.186 relative 10-mer count.
The same measure, in the same setting: with CCGCCACCCC the figure was 0.307 relative 10-mer count; with CCACCGTCCC, 0.112 relative 10-mer count.
In the case of CCCCCCCTCC, the binding signal is 0.208 relative 10-mer count.
In turn, CCTCCCCGCC had a binding signal of 0.138 relative 10-mer count.
On the same count and under the same terms, to CACCGTCCCC belongs 0.111 relative 10-mer count.
Sequence CAGCATACCC yielded a binding signal of 0.596 relative 10-mer count.
On the same count and under the same terms, with CACCCCCCCG the figure was 0.131 relative 10-mer count.
For the sequence CCACTCCCCC, the binding signal was 0.12 relative 10-mer count.
As to ACCCACCCCT, the binding signal was determined as 0.134 relative 10-mer count.
Take CCACCACCCC: the binding signal was 0.455 relative 10-mer count.
Same read-out and setting: to AAAGGCATAC belongs 0.129 relative 10-mer count; to AAAAGCGTAC, 0.118 relative 10-mer count.
In turn, AAAAGGCATA came in with a binding signal of 0.133 relative 10-mer count.
On the same count and under the same terms, with CCCCCCCCCA the figure was 0.16 relative 10-mer count.
As for AGGAAAAAAG, the binding signal is 0.114 relative 10-mer count.
CCCCCACTCC returned a binding signal of 0.14 relative 10-mer count.
GTGGGGTGGA gave a binding signal of 0.103 relative 10-mer count.
Take CGTCCCCCAC: the binding signal is 0.104 relative 10-mer count.
Sequence ATAGCTTCAT gave a binding signal of 0.118 relative 10-mer count.
CCACCCCCCC gave a binding signal of 0.32 relative 10-mer count.
The same measure, in the same setting: to AAAAAAGCTG belongs 0.303 relative 10-mer count; to GCCCCCCGCC, 0.123 relative 10-mer count; to AAACAGCGTA, 0.378 relative 10-mer count.
For ACACCCCACC, the binding signal stood at 0.13 relative 10-mer count.
In turn, AGCTTTTTTC had a binding signal of 0.449 relative 10-mer count.
As for AAAACAAGCA, the binding signal is 0.157 relative 10-mer count.
Consider AGGTGGGGTG, for which the binding signal was found to be 0.114 relative 10-mer count.
On to CACCACACCC, for which the binding signal worked out at 0.12 relative 10-mer count.
Sequence GGGTGGGGCA registered a binding signal of 0.104 relative 10-mer count.
With CCCACACCCA, the binding signal was 0.107 relative 10-mer count.
Still for that read-out and setting: to CCACCCGCCA belongs 0.108 relative 10-mer count.
For the sequence CCCCTCCTCC, the binding signal came to 0.154 relative 10-mer count.
In the case of AACAAAAAAG, the binding signal came to 0.106 relative 10-mer count.
GCCCCCACCC had a binding signal of 0.19 relative 10-mer count.
With CGCCTCCCCC, the binding signal is 0.126 relative 10-mer count.
The sequence AGGGGGAGGG showed a binding signal of 0.145 relative 10-mer count.

A further assay concerns the target ZNF721 DBD1 (Homo sapiens, UniProt Q8TF20-2 29-461). The description is as above. The settings on record: protein: ivt; tags: eGFP (N-terminal); dsDNA, one strand shown. In a few lines:
as §1
Turning to CCCACCCGAC, the binding signal turned out to be 0.00449 relative 10-mer count.
Sequence AAAGCAGCCC had a binding signal of 0.00225 relative 10-mer count.
Still for that read-out and setting: to CCACCCCACA belongs 0.00564 relative 10-mer count.
In the case of CCCCACCCCG, the binding signal is 0.00784 relative 10-mer count.
Same read-out and setting: with CCGCCACCCC the figure was 0.0102 relative 10-mer count; with CCACCGTCCC, 0.00491 relative 10-mer count; with CCCCCCCTCC, 0.00982 relative 10-mer count.
The sequence CCTCCCCGCC registered a binding signal of 0.00697 relative 10-mer count.
The same measure, in the same setting: to CACCGTCCCC belongs 0.0039 relative 10-mer count; to CAGCATACCC, 0.00271 relative 10-mer count; to CACCCCCCCG, 0.00252 relative 10-mer count.
In turn, CCACTCCCCC displayed a binding signal of 0.00436 relative 10-mer count.
ACCCACCCCT registered a binding signal of 0.00541 relative 10-mer count.
In turn, CCACCACCCC returned a binding signal of 0.0194 relative 10-mer count.
In turn, AAAGGCATAC came in with a binding signal of 0.00142 relative 10-mer count.
AAAAGCGTAC showed a binding signal of 0.0294 relative 10-mer count.
For AAAAGGCATA, the binding signal was 0.00161 relative 10-mer count.
Same read-out and setting: to CCCCCCCCCA belongs 0.00477 relative 10-mer count; to AGGAAAAAAG, 0.0333 relative 10-mer count; to CCCCCACTCC, 0.00665 relative 10-mer count.
Sequence GTGGGGTGGA returned a binding signal of 0.00573 relative 10-mer count.
In turn, CGTCCCCCAC returned a binding signal of 0.00468 relative 10-mer count.
Same read-out and setting: with ATAGCTTCAT the figure was 0.158 relative 10-mer count; with CCACCCCCCC, 0.0122 relative 10-mer count.
With AAAAAAGCTG, the binding signal worked out at 0.137 relative 10-mer count.
Same read-out and setting: with GCCCCCCGCC the figure was 0.00477 relative 10-mer count; with AAACAGCGTA, 0.00115 relative 10-mer count; with ACACCCCACC, 0.00413 relative 10-mer count.
AGCTTTTTTC came in with a binding signal of 0.217 relative 10-mer count.
Take AAAACAAGCA: the binding signal is 0.00638 relative 10-mer count.
Same read-out and setting: with AGGTGGGGTG the figure was 0.00532 relative 10-mer count; with CACCACACCC, 0.00486 relative 10-mer count; with GGGTGGGGCA, 0.00344 relative 10-mer count.
The same measure, in the same setting: to CCCACACCCA belongs 0.00468 relative 10-mer count; to CCACCCGCCA, 0.00445 relative 10-mer count; to CCCCTCCTCC, 0.00794 relative 10-mer count.
AACAAAAAAG: the binding signal was 0.00927 relative 10-mer count.
Still for that read-out and setting: with GCCCCCACCC the figure was 0.0083 relative 10-mer count; with CGCCTCCCCC, 0.0061 relative 10-mer count.
AGGGGGAGGG returned a binding signal of 0.00752 relative 10-mer count.

Values taken from PMC13541613, “GHT-SELEX demonstrates unexpectedly high intrinsic sequence specificity and complex DNA binding of many human transcription factors”.
